The full ranking holds about 2,000 compounds; the median of “B-score” is about -0.0024, and the highest 2% start at about 4. Shown is part of a subset that was picked to be rich in the highest values. Where a SMILES comes first, the peptide text is derived from it. [ ]: non-standard residue; d: D form. dPhe(4-Cl) = N[C@H](Cc1ccc(Cl)cc1)C(=O)O; d2Nal = N[C@H](Cc1ccc2ccccc2c1)C(=O)O; dCit = NC(=O)NCCC[C@@H](N)C(=O)O; d3Pal = N[C@H](Cc1cccnc1)C(=O)O
These compounds were tested on Balamuthia mandrillaris (ATCC PRA-291) trophozoites, axenic culture (assay: primary screen, b score). Settings: 20 µM.
Summary of the method: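 Trophozoites (3,000/well) in axenic medium exposed to library drugs at 20 µM in 0.2% DMSO for 72 h; viability by CellTiter Glo luminescence at 2, 4 and 8 h. Controls: vehicle and freeze-thaw amoeba lysate; B-score corrects row, column and edge effects.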

Compound | B-score
CC(CCc1ccccc1)NC(C)C(O)c1ccc(O)cc1 (centres unmarked) | 1.37
CCn1cc(C(=O)O)c(=O)c2cc(F)c(N3CCN(C)CC3)cc21 [518631-L6] | 0.04
CC(=O)N[C@H](Cc1ccc2ccccc2c1)C(=O)N[C@H](Cc1ccc(Cl)cc1)C(=O)N[C@H](Cc1cccnc1)C(=O)N[C@@H](CO)C(=O)N[C@@H](Cc1ccc(O)cc1)C(=O)N[C@H](CCCNC(N)=O)C(=O)N[C@@H](CC(C)C)C(=O)N[C@@H](CCCN=C(N)N)C(=O)N1CCC[C@H]1C(=O)N[C@H](C)C(N)=O (Ac-[d2Nal][dPhe(4-Cl)][d3Pal]SY[dCit]LRP[dA]-NH2) | -2.68
Cc1c(F)c(N2CCNC(C)C2)cc2c1c(=O)c(C(=O)O)cn2C1CC1 (centres unmarked) | -0.223
O=C(O)CCCCCCCC(=O)O | 0.466
CC(CN(C)C)CN1c2ccccc2Sc2ccccc21 (centres unmarked) | 0.0868
CO[C@H]1/C=C/O[C@@]2(C)Oc3c(C)c(O)c4c(O)c(c5c(c4c3C2=O)=NC2(CCN(CC(C)C)CC2)N=5)NC(=O)/C(C)=C\C=C\[C@H](C)[C@H](O)[C@@H](C)[C@@H](O)[C@@H](C)[C@H](OC(C)=O)[C@@H]1C | 1.11
OCCOCCN1CCN(C(c2ccccc2)c2ccc(Cl)cc2)CC1 (centres unmarked) [130849-L5] | 1.53
C=C1CC[C@H](O)C/C1=C/C=C1\CCC[C@]2(C)C([C@H](C)/C=C/[C@H](C)C(C)C)CC[C@@H]12 (some centres unmarked) | 0.264
CCc1cc2c(cc1CC)CC(NC[C@H](O)c1ccc(O)c3nc(O)ccc13)C2 | 1
Nc1ccc(S(=O)(=O)c2ccc(N)cc2)cc1 | -0.0896
Cc1cc(N)c2ccccc2[n+]1CCCCCCCCCC[n+]1c(C)cc(N)c2ccccc21 | 13
Nc1ccn([C@@H]2CS[C@H](CO)O2)c(=O)n1 | 1.59
CN1C(CSCC(F)(F)F)Nc2cc(Cl)c(S(N)(=O)=O)cc2S1(=O)=O (centres unmarked) | 0.321
CCN[C@H]1C[C@H](C)S(=O)(=O)c2sc(S(N)(=O)=O)cc21 | -1.38
CC[C@@]1(O)C(=O)OCc2c1cc1n(c2=O)Cc2cc3c(CN(C)C)c(O)ccc3nc2-1 | 2.13
CCCCCCCCCCCCC[N+](C)(C)Cc1ccccc1 | 3.43
CCCCCCCCCCCCCCCC[n+]1ccccc1 | 7.82
CCCCCCCCCCCCCCCCCCCCCCO | -0.00277
O=S(=O)(OC[C@H]1O[C@@H](O[C@]2(COS(=O)(=O)[O][Al]([OH])[OH])O[C@H](OS(=O)(=O)[O][Al]([OH])[OH])[C@@H](OS(=O)(=O)[O][Al]([OH])[OH])[C@@H]2OS(=O)(=O)[O][Al]([OH])[OH])[C@H](OS(=O)(=O)[O][Al]([OH])[OH])[C@@H](OS(=O)(=O)[O][Al]([OH])[OH])[C@@H]1OS(=O)(=O)[O][Al]([OH])[OH])[O][Al]([OH])[OH] | -0.0184

From paper PMC6212833
